# Source: PubChem
# Only some compounds are listed: those with a hit (about 11% of all), similar ones and a draw of the others.
# RORg inh – inhibitors of mouse ROR gamma transcriptional activity; actives 5.4% (n = 310,000); P51450; Potency, µM (top dose mostly 53.6 µM), without a hit: at the top dose activity change, negative = inhibition, most hits filed as inhibitors; AID 2551; Drosophila S2 Gal4-RORgamma UAS-luciferase reporter, 20 h; further: potency means the concentration at half of the fitted maximal effect; on the % scale 0 is the no-effect control and ±100 the full control effect; nearly all actives have a fitted effect of over 60% in size
# Target sequence (P51450 whole entry, looked up, the tested form may be a part): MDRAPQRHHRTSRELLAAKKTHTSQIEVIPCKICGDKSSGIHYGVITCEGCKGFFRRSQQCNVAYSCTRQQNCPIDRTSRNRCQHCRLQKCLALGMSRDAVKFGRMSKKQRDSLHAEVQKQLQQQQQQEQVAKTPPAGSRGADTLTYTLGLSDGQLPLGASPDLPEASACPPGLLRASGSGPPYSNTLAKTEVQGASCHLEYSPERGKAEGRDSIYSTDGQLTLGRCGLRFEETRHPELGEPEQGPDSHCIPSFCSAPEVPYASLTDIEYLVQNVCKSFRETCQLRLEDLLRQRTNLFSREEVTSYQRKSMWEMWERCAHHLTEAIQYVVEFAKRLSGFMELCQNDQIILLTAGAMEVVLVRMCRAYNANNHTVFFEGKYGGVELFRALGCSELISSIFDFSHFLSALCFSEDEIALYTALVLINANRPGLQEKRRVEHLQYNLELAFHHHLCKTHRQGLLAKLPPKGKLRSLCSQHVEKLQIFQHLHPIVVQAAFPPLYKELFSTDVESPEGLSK
#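 Stable Schneider cell line, Gal4 DNA-binding domain fused to ROR gamma, UAS-luciferase. Cmpd 1 hr RT → CuSO4 700 uM final → 20 hr RT → luciferase reagent 10 min → luminescence.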
# SW480 rereplic – inducers of DNA re-replication in SW480 colon cancer cells; SW480 DNA re-replication, Hoechst DNA content imaging, 48 h; Potency, µM (top dose mostly 46.1 µM), for inactives: at the top dose re-replication activation, usual class: activators; actives 1.8% (n = 340,000); AID 624297; further: potency means the concentration at half of the fitted maximal effect; % of control where 0% means no effect; nearly all actives have a fitted effect of over 55% in size
#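 Compounds, transferred as 23 nL by pin tool, were incubated with cells for 48 hr; DNA content per nucleus was then quantified by Hoechst staining and fluorescence plate imaging.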
# IL-1B inflam inh – inhibitors of inflammasome signaling (IL-1 beta secretion); actives 4.7% (n = 360,000); THP-1 LPS/ATP IL-1B secretion, AlphaLISA, 16 h; stronger effect = lower value; activity change, % at 57.5 µM; in the data active means activity change below about -50%; inconclusive means mostly about -30% to -49%; further: on the % scale 0 is the no-effect control and ±100 the full control effect
#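 THP-1 cells pretreated 1 hr with compounds (up to 57.5 uM final), then stimulated with LPS (250 ng/mL final) plus ATP (1.25 mM final); secreted IL-1B measured by AlphaLISA after 16 hr, decreased signal indicating inhibition.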
# Gal4-VP16 FLuc – inhibits Gal4-VP16 luciferase reporter, ROR gamma counter-screen. Drosophila S2 Gal4-VP16 UAS-luciferase, luminescence, 20 h. Potency, µM (titrated, usually from 53.6 µM), for inactives: top-dose activity, negative = inhibition, hits mostly inhibitors. actives 3.5% (n = 310,000);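 further: Gal4-VP16 expression switched on by copper sulfate through the metallothionein promoter; potency means the concentration at half of the fitted maximal effect; on the % scale 0 is the no-effect control and ±100 the full control effect; nearly all actives have a fitted effect of over 50% in size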
# MCF10A rerep – DNA re-replication induction in MCF 10a cells; Potency, µM (highest dose often 46.1 µM), for the others: top-dose activity, positive = re-replication, most hits filed as activators; MCF 10A DNA re-replication, Hoechst nuclear intensity, 48 h; actives 2.9% (n = 350,000); further: potency means the concentration at half of the fitted maximal effect; % of control where 0% means no effect; nearly all actives have a fitted effect of over 50% in size
# Active calls of the source: *; ? = inconclusive; nt = not tested or not shown; [ ] = another dose, or the depositor's remark. Unless noted, the call rests on the fitted dose curve; in most records, active means well fitted curve in the direction sought with a large enough effect; inconclusive means small, poorly fitted or top-dose-only effect, or another doubt; inactive means no such curve, though single readings can be large; an effect the other way counts as inactive or inconclusive.
SMILES,RORg inh,SW480 rereplic,IL-1B inflam inh,Gal4-VP16 FLuc,MCF10A rerep
COC(=O)c1sc(-c2cccs2)cc1NC(=O)/C=C/C(=O)O,-90%,?,-92*,?,?
COc1ccc(C(=O)NCCc2nc3cc([N+](=O)[O-])ccc3n2C)cc1,11%,?,0,-5%,5%
CN(C)c1ccc(C(=S)N2CCN(Cc3ccccc3)CC2)cc1,13µM*,-16%,-5,-4%,-3%
O=C(CSc1nc2ncc(Cl)cc2[nH]1)c1c[nH]c2ccccc12,-26%,25%,-29,5%,23µM*
COc1ccc(-c2cc3ccccc3n2CC(O)CN2CCCCC2)cc1 (stereo unspecified),7%,?,-27,0%,3%
C=CC(=O)O,9%[10 µM],-5%,nt,-2%,9%
CCc1nc2ccc(C(=O)NCCc3ccc(OC)c(OC)c3)cc2nc1CC,3%,2%,-26,2%,9%
CC(=O)c1cc(C(=O)N2CCc3c([nH]c4ccccc34)C2C2CCCCC2)[nH]n1 (stereo unspecified),41%,11%,-1,-6%,1.5µM*
O=C(NCc1ccccn1)C(=O)NCC1OCCN1S(=O)(=O)c1ccc(Br)cc1 (stereo unspecified),34%,-3%,7,25µM*,2%
CCCCCC(=O)N1C[C@H](O)[C@@H](n2cc(COC(=O)c3ccccc3)nn2)C[C@@H]1c1ccc(OC)cc1,nt,nt,-1,nt,nt
CC(C)C[C@@H](CC(=O)N[C@@H](CCC(=O)O)CC(=O)O)NC(=O)[C@@H]1CCCC[C@H]1NC(=O)C[C@H](CCCN)NC(=O)C[C@H](Cc1c[nH]c2ccccc12)NC(=O)[C@@H]1CNCC[C@H]1N,2%,nt,nt,3%,nt
N#Cc1ccccc1S(=O)(=O)N1CCN(S(=O)(=O)c2ccc(Br)c(C(=O)O)c2)CC1,9%,-2%,21,-1%,1%
CCNC(=S)NNC(=O)CCc1nc2cc(Cl)ccc2n(Cc2ccccc2)c1=O,6.3µM*,8%,-3,-10%,-2%
O=C(COC(=O)CNC(=O)c1ccccc1)NCCc1ccccc1,10µM*,-29%,0,0%,0%
CCc1nc2ccc(C(=O)NCc3ccccc3OC)cn2c1N(C)Cc1ccc(OC)cc1,nt,nt,-52*,nt,nt
O=C(O)C1CCN(C(=O)c2ccc3c(c2)OCO3)CC1,-23%,-3%,7,-8%,-3%
COc1ccc(NC(=O)CSC2=C(C#N)C(c3ccco3)C3=C(CCCC3=O)N2)c(OC)c1 (stereo unspecified),7%,?,-29,-16%,?
O=S(=O)(NCC1CCCO1)c1ccc(Cl)cc1 (stereo unspecified),-9%,-1%,-8,7%,3%
CC1ON=C(c2cccc3ccccc23)N(C)C1=O (stereo unspecified),nt,nt,0,nt,nt
O=C(C[C@H]1C/C=C\CC[C@H](Cc2ccc(F)cc2)C(=O)OCCNC1=O)NCCO,nt,-1%,-7,nt,-4%
COc1ccc(N2CCN(C(=O)CCNS(=O)(=O)c3ccccc3)CC2)cc1,9%,27%,-9,-19%,26µM*
COc1ccc(/C=N/Nc2nc(-c3cccc(S(=O)(=O)N4CCCC4)c3)cs2)cc1OC,28%,-4%,-14,-3%,13%
COCC(C)n1c(SCc2ccc(OC)c(F)c2)nc2ccccc2c1=O (stereo unspecified),?,4%,51,-20%,-4%
Cc1ccccc1-c1nc(CN2CCC(C(=O)NCc3ccco3)CC2)c(C)o1,-8%,2%,-67*,1%,4%
CC(Oc1cccc(Br)c1)C(=O)NNC(=O)CCS(=O)(=O)c1ccccc1 (stereo unspecified),nt,-5%,16,nt,1%
SMILES,RORg inh,SW480 rereplic,IL-1B inflam inh,Gal4-VP16 FLuc,MCF10A rerep
Cc1cc(C=O)c(C)n1-c1ccc(NC2CCCC2)c([N+](=O)[O-])c1,-47%,-26%,-82*,-30%,?
Cc1cc(NC(=O)c2ccc3c(c2)C(=O)N(c2cccc(C)c2C)C3=O)no1,?,0%,9,18µM*,0%
O=C(N/N=C1/C(=O)c2cccc3cccc1c23)c1ccc(Cl)cc1,-21%,?,0,?,?
CN(Cc1ccccc1)C(=O)COC(=O)C1CCN(S(=O)(=O)c2ccc3c(c2)OCCO3)CC1,nt,-1%,21,nt,-2%
COc1ccc(NC(=S)NC(NC(=O)c2cccc(Cl)c2)C(Cl)(Cl)Cl)c([N+](=O)[O-])c1 (stereo unspecified),?,?,-60*,?,?
Cc1cc(C)nc(/N=C(\N)Nc2ccc(F)c([N+](=O)[O-])c2)n1,-22%,2%,-92*,1%,10%
CCc1ccccc1N1CC(C(=O)N2Cc3ccccc3CC2C(N)=O)CC1=O (stereo unspecified),nt,-6%,-18,nt,-2%
CNNC(=S)Nc1ccc(Cl)cc1,?,0%,-1,16%,0%
COc1cc(/C=C2\CCn3c2nc2cc(C(=O)O)ccc2c3=O)ccc1OC(F)F,7%,-15%,2,3%,?
CSc1ccc(CN(C)C(=O)COc2ccc(C(=O)c3ccccc3)cc2)cc1,20%,?,23,-6%,13µM*
CN(C)Cc1ccccc1Sc1cccc2ccccc12,10µM*,?,?,14µM*,13µM*
COC(=O)c1sc2nc(C)nc(SCC(=O)Nc3sccc3C(N)=O)c2c1C,nt,-4%,5,nt,0%
Cc1ccc(C2(c3ccccc3)NC(=O)N(CC(=O)NCc3ccco3)C2=O)cc1C (stereo unspecified),nt,8%,-29,nt,1%
CC(C)(C)C(=O)NC(=S)NNC(=O)c1ccc(Cl)cc1Cl,2µM*,?,98,?,13%
Cc1cccc(C(=O)NCC(c2ccco2)N2CCc3ccccc32)c1 (stereo unspecified),nt,-516%,-58*,nt,?
CCC(NC(=O)c1ccccc1NC(=O)C(C)(C)C)C(=O)N1CC(C)OC(C)C1 (stereo unspecified),nt,-4%,47,nt,0%
Cc1ccc(CNc2nc(NCC3CC3)nc3ccsc23)c(C)c1,nt,nt,-19,nt,nt
CCCS(=O)(=O)c1cnc(C2COc3ccccc3O2)nc1N (stereo unspecified),0.63µM*,?,-27,1.3µM*,-4%
CC(Sc1nnc(-c2cccnc2)n1N)C(=O)NCCC1=CCCCC1 (stereo unspecified),nt,-4%,7,nt,0%
O=C1CC(c2cccc(Cl)c2)Cc2nc(N3CCN(c4ccccc4)CC3)ncc21 (stereo unspecified),8%,-5%,9,-16%,2%
Cc1ccc2cc3c(NC(=O)c4ccco4)nn(CC(C)C)c3nc2c1,-31%,9.2µM*,14,-28%,?
CCOC(=O)N1CCN(C(=O)C2CCN(C(=O)c3ccccc3C)CC2)CC1,nt,?,-103*,nt,?
Cc1ccc2c(c1)C1CN(C)CCC1N2C(=S)NC(=O)c1ccc(Cl)cc1Cl (stereo unspecified),0.28µM*,3%,3,0.89µM*,2%
C[C@@H](c1ccccc1)N1C[C@H]2CCCN2c2cc(Br)ccc2S1(=O)=O,nt,16µM*,0,nt,7.3µM*
Cc1cc(C)c2c(CN3CCN(c4ccccc4F)CC3)cc(=O)oc2c1,nt,nt,14,nt,nt
O=C(O)c1ccc(-c2ccc(/C=C3\NC(=O)N(Cc4ccc(Cl)cc4)C3=O)o2)cc1Cl,11%,7.3µM*,36,0%,11µM*
Cc1ccc(N2C(=O)C3C4C=CC(CNC(=S)Nc5ccc(F)cc5)(O4)C3C2=O)cc1 (stereo unspecified),4.5µM*,?,6,4µM*,?
